Assay results published in ChEMBL document CHEMBL1201862, “PubChem BioAssay data set” (2004).
The whole screen tested about 400,000 compounds, of which about 1,900 (0.47%) were called active. Roughly 14% stayed inconclusive and do not appear here. The rule behind the calls is not given here. The sample as a whole holds a higher share of actives than the screen did.

biological target: Ataxin-2 (Homo sapiens) (UniProt Q99700); test: qHTS for Inhibitors of ATXN expression.; type: functional
Sequence (Q99700 whole entry): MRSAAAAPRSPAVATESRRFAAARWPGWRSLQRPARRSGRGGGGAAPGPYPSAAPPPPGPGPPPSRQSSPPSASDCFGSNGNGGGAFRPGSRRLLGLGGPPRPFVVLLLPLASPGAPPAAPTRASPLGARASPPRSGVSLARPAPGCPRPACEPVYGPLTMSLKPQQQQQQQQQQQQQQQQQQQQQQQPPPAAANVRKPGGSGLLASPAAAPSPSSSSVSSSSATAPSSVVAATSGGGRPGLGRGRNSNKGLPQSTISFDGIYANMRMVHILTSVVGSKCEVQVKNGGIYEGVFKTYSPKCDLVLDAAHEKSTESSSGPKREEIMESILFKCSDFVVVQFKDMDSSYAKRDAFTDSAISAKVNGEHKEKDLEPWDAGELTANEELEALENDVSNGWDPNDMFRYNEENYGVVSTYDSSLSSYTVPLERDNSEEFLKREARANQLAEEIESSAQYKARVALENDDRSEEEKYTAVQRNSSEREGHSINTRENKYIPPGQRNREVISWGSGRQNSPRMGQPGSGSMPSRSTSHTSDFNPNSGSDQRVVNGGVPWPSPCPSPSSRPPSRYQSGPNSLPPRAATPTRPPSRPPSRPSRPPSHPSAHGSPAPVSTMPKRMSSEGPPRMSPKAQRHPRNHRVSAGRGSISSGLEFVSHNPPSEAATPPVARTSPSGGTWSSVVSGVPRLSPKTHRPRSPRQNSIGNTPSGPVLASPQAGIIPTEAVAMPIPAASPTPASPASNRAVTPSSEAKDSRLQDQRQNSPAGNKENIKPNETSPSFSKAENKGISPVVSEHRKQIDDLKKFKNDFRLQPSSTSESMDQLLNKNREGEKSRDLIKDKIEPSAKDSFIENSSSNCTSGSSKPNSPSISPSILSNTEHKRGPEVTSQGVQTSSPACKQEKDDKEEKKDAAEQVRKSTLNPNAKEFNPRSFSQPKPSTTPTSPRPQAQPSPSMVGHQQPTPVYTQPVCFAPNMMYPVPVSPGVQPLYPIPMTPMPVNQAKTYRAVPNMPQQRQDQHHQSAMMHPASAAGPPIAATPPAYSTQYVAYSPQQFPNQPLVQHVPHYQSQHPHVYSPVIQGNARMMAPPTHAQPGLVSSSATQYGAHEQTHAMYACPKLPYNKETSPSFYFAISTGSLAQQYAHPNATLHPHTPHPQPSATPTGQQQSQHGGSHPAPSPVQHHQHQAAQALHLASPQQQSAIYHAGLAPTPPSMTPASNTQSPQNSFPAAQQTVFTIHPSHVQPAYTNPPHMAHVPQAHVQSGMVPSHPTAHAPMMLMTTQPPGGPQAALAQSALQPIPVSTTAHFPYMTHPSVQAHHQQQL

Structure (SMILES) | Potency
NP(=O)(Oc1ccc(Cl)cc1)Oc1ccc(Cl)cc1 | inactive
O=C1NCN(c2ccccc2)C12CCN(C(c1cc3ccccc3o1)c1nnnn1Cc1ccccc1)CC2 (stereo not drawn) | 39.8 µM (active)
Fc1ccc(C2=CCN(C(c3cccs3)c3nnnn3CCc3ccccc3)CC2)cc1 (stereo not drawn) | 39.8 µM (active)
CC(C)CNC(=O)c1c(N)n(Cc2ccco2)c2nc3ccccc3nc12 | inactive
Nc1c(C(=O)NCc2ccco2)c2nc3ccccc3nc2n1Cc1ccccc1 | inactive
CCOc1c(Cl)cc(CNC(C)C(O)c2ccccc2)cc1OC (stereo not drawn) | inactive
Cc1ccc(C)c(S(=O)(=O)Nc2ccc3c(c2)CCCN3C(=O)c2cccs2)c1 | 39.8 µM (active)
Cc1cccc(C)c1-n1nnnc1C(C1CC1)N1CCC2(CC1)C(=O)NCN2c1ccccc1 (stereo not drawn) | 39.8 µM (active)
O=C1NC(=S)N(c2ccc(F)cc2)C(=O)/C1=C\c1ccoc1 | inactive
CN(C)c1ccc(C=C2C(=O)NC(=S)NC2=O)cc1 | 44.7 µM (active)
CCN(C(=O)COC(=O)c1cn(C)c2ccccc12)c1ccc(F)cc1 | inactive
CCCCCN1C(=O)c2cc(OC)ccc2[C@@]2(C(=O)OCC)Cc3cc(OC)ccc3[C@@H]12 | 11.2 µM (active)
Cc1nc2ccc(N3CCN(C)CC3)cc2nc1C | inactive
CCCCN1C(=O)/C(=C/NNC(=O)c2ccncc2)C(=O)NC1=S | inactive
CCOC(=O)c1c(N)n(Cc2ccco2)c2nc3ccccc3nc12 | inactive
CC(C)OCC(O)CN1CC2C[C@@H](C1)Cn1c2cccc1=O (stereo partly drawn) | inactive
COc1ccc(N2C(=O)NC(=O)/C(=C(/C)NCCc3c[nH]c4ccccc34)C2=O)cc1 | inactive
CCCCNC(=O)c1c(N)n(CCCOC)c2nc3ccccc3nc12 | inactive
CCN(CCCl)c1cc(CN(C)C)cc(NC(=O)c2ccc(C(=O)Nc3cc(CN(C)C)cc(N(CC)CCCl)c3)cc2)c1 | 20 µM (active)
COc1ccc(OC)c(CN2CCN(C(=O)Cc3ccccc3)CC2)c1 | inactive
COc1ccc(C(c2nnnn2-c2ccc(OC)cc2)N2CCC3(CC2)C(=O)NCN3c2ccccc2)cc1 (stereo not drawn) | 35.5 µM (active)
O=C(NN1C(=O)C2C3C=CC(C4CC34)C2C1=O)c1cccc(Br)c1 (stereo not drawn) | inactive

Structure (SMILES) | Potency
CCCCCCCSc1cc(OC)c(CCN(C)C)cc1OC | 39.8 µM (active)
COc1ccc2cc1Oc1ccc(cc1)C[C@H]1c3cc(c(OC)cc3CCN1C)Oc1c(O)c(OC)cc3c1[C@H](C2)N(C)CC3 | 20 µM (active)
O=C(NNC(=O)C12CC3CC(CC(C3)C1)C2)c1ccccc1F | inactive
Cc1ccc([C@H]2C[C@H](O)[C@@H](n3cc(COC(=O)c4ccccc4)nn3)CN2CC2CCCCC2)cc1 | 31.6 µM (active)
CCn1c(=O)oc2cc(NC(=O)CCl)ccc21 | 37.7 µM (active)
O=C1NCN(c2ccccc2)C12CCN(C(c1cccc3ccccc13)c1nnnn1Cc1ccccc1)CC2 (stereo not drawn) | 39.8 µM (active)
CCCCN1C(=O)NC(=O)/C(=C(O)\C=C\c2c[nH]c3ccccc23)C1=O | inactive
CCOc1ccc(C(=O)Nc2cccc(C(=O)OCc3cc(=O)n4nc(C5CC5)sc4n3)c2)cc1 | 3.55 µM (active)
COCCNC(=O)c1c(NC(=O)c2ccco2)n(Cc2ccccc2)c2nc3ccccc3nc12 | inactive
Nc1ccc2ccc3cccc[n+]3c2c1 | inactive
Cc1ccc(-c2cc(-c3ccc(C)cc3)[n+](-c3ccccc3)c(-c3ccc(C)cc3)c2)cc1 | 17.8 µM (active)
O=C1NC(=S)N(c2ccccc2F)C(=O)/C1=C\c1cccs1 | 31.6 µM (active)
Clc1ccc(COC(Cn2ccnc2)c2ccc(Cl)cc2Cl)cc1 (stereo not drawn) | 39.8 µM (active)
Cc1ccccc1NC(=NCCCN1CC1)Nc1ccccc1C | 9.47 µM (active)
CCc1nc2ccc(N3CCN(C)CC3)cc2nc1CC | inactive
O=c1ccc2cc(O[C@@H]3O[C@H](CO)[C@@H](O)[C@H](O)[C@H]3O)c(O)cc2o1 | inactive
Cc1cc2c(C(F)(F)F)cc(=O)oc2c2c1NCCC2 | inactive
N=C(N)N/N=C/c1ccc(N2CCOCC2)cc1 | inactive
NNC(=O)CN1C(=O)CN=C(c2ccccc2)c2cc(Br)ccc21 | inactive
NC(=O)c1cn(C2OC(CO)C(O)C2O)c2ncnc(N)c12 (stereo not drawn) | 0.316 µM (active)
COC(=O)c1ccc(C(C(=O)NC2CCCCC2)N(CCN2CCOCC2)C(=O)Cc2cccs2)cc1 (stereo not drawn) | inactive
COc1ccc(NC(=O)c2cccn(Cc3ccc(Cl)cc3)c2=O)c(OC)c1 | inactive

Structure (SMILES) | Potency
CC(C)c1ccc(N2C(=O)NC(=O)/C(=C/C=C/c3ccco3)C2=O)cc1 | 39.8 µM (active)
CCCCn1c(NS(=O)(=O)c2ccc(C)cc2)c(C(=O)OCC)c2nc3ccccc3nc21 | inactive
CC[N+](C)(CC)CCC[n+]1c(-c2ccccc2)c2cc(N)ccc2c2ccc(N)cc21 | 11.2 µM (active)
COc1ccc(-c2nc(CN3C(=O)CN=C(c4ccccc4)c4cc(Cl)ccc43)c(C)o2)cc1 | 35.5 µM (active)
O=C1NC(=O)N(CCc2ccccc2)C(=O)/C1=C(O)/C=C/c1c[nH]c2ccccc12 | inactive
O=C(CN1C(=O)CN=C(c2ccccc2)c2ccccc21)Nc1cccc(C(F)(F)F)c1 | 31.6 µM (active)
COc1ccc(Nc2cc(C)c3cc(NC(=O)c4ccccc4Cl)ccc3n2)cc1 | inactive
Cc1cccc(N2C(=O)NC(=O)/C(=C/c3cc4c(cc3[N+](=O)[O-])OCO4)C2=O)c1 | inactive
O=C(c1ccccc1)C(CN1CCCC1)c1ccccc1 (stereo not drawn) | 25.1 µM (active)
CC(C)OC(=O)c1c(N)n(CC2CCCO2)c2nc3ccccc3nc12 (stereo not drawn) | inactive
CC(=O)OC1C2(CC3N4C(=O)C5(CO)SSC4(CC31O)C(=O)N5C)OC(C)C(C)(C)C2=O (stereo not drawn) | 2.38 µM (active)
Oc1nc2ccccc2n1C1CCN(C(c2cc3ccccc3o2)c2nnnn2Cc2ccccc2)CC1 (stereo not drawn) | 10 µM (active)
CC[C@H](C)/C=C(C)/C=C/C1=CC2=C(Cl)C(=O)[C@](C)(OC(C)=O)C(=O)C2=CO1 | 28.2 µM (active)
COc1ccc(C2CC(c3cccs3)=NN2c2nc(C)c(C(C)=O)s2)cc1OC (stereo not drawn) | inactive
CCCCCCCCN1C(=O)[C@H](CC(=O)NCCc2ccccc2OC)C[C@@]2(C(=O)OC)CCCCC=C12 | 25.1 µM (active)
CNCCC(Oc1ccc(C(F)(F)F)cc1)c1ccccc1 (stereo not drawn) | 31.6 µM (active)
Cc1ccc(OCCOc2cccc(C=C3C(=O)NC(=O)NC3=O)c2)cc1 | inactive
CN1CC[C@@]2(C)c3cc(O)ccc3N(C)C12 (stereo partly drawn) | 28.2 µM (active)
COC(=O)Cn1cc(C=C2C(=O)N(C)C(=O)N(C)C2=O)c2ccccc21 | inactive
COc1cc2c3c(c1OC)Oc1ccc(cc1)C[C@H]1c4c(cc(OC)c(OC)c4Oc4ccc(cc4)C[C@@H]3N(C)CC2)CCN1C | 15.8 µM (active)
O=C(c1ccc(-c2ccccc2)c(F)c1)C1CCCN(CCO)C1 (stereo not drawn) | inactive
CN1CCN(c2ccc([N+](=O)[O-])c3no[n+]([O-])c23)CC1 | 7.08 µM (active)

Structure (SMILES) | Potency
Oc1nc2ccccc2n1C1CCN(C(CCc2ccccc2)c2nnnn2C2CCCCC2)CC1 (stereo not drawn) | 39.8 µM (active)
CCOC(=O)[C@]12Cc3cc(C)ccc3[C@H]1N(C(C)C)C(=O)c1ccccc12 | 11.2 µM (active)
COCCNC(=O)c1c(N)n(Cc2ccco2)c2nc3ccccc3nc12 | inactive
COc1cccc(-c2nc3cc4c(cc3cc2CN(C(=O)c2cccs2)C2CC2)CCC4)c1OC | 35.5 µM (active)
C=C1C(=O)O[C@@H]2C[C@@H](C)[C@H]3C=CC(=O)[C@]3(O)C[C@@H]12 | 22.4 µM (active)
COCCCn1c(=O)/c(=C\c2ccccc2OC(F)F)s/c1=C(/C#N)C(=O)NCCOC | inactive
COc1ccc(-c2c/c(=N\CCC(=O)O)c3cc(C)ccc3o2)cc1 | inactive
CN1C(=O)/C(=C/c2cccn2-c2ccc3ccccc3c2)C(=O)NC1=S | 39.8 µM (active)
O=c1[nH]c2ccccc2n1C1CCN(CCCC(c2ccc(F)cc2)c2ccc(F)cc2)CC1 | 31.6 µM (active)
COc1ccc2[nH]c(C)c(CCNCc3cn(C)c4ccccc34)c2c1 | 17.8 µM (active)
Cc1cnc(SCc2ccccn2)nc1C1CCCN(C(=O)c2scc3c2CCCC3)C1 (stereo not drawn) | 25.1 µM (active)
C[C@@]12CC[C@H]3[C@@H](CC[C@]4(O)C[C@H](O)CC[C@@]34C=O)[C@]1(O)CC[C@@H]2C1=CC(=O)OC1 | 0.708 µM (active)
Cc1cccc(C)c1-n1nnnc1C(c1cccs1)N1CCC(n2c(O)nc3ccccc32)CC1 (stereo not drawn) | 20 µM (active)
CCOC(=O)c1c(NS(=O)(=O)c2ccccc2)n(CCCOC)c2nc3ccccc3nc12 | inactive
ClCCN(CCCl)c1ccc(C=Cc2ccncn2)cc1 | inactive
COc1ccc(CC(N)c2csc(NC(=O)Nc3ccccc3Oc3ccccc3)n2)cc1 (stereo not drawn) | 39.8 µM (active)
CC[C@@H]1CN2CCc3cc(OC)c(OC)cc3[C@H]2C[C@@H]1C[C@H]1NCCc2cc(OC)c(OC)cc21 | 0.316 µM (active)
CN(c1ccc(O)cc1)c1ccc([N+](=O)[O-])c2nonc12 | 20 µM (active)
COc1ccc(N2C(=O)NC(=O)/C(=C\c3c[nH]c4ccccc34)C2=O)cc1 | inactive
CCC(Nc1ccccc1N)=C1C(=O)NC(=O)NC1=O | inactive
COc1ccc(-n2c(/C=C/c3ccc(O)c(OC)c3)nc3ccccc3c2=O)cc1 | inactive
O=c1ccc2cc(O[C@@H]3O[C@@H](CO)[C@H](O)[C@@H](O)[C@@H]3O)c(O)cc2o1 | inactive
